Test results as given in the supplement of paper PMC3484114.
± gives the standard deviation.

Test system: OVCAR-3-derived ovarian cancer stem-like cells (spheroids)
Test: cell growth relative to untreated control; higher = more growth (less inhibition)
Details: 2.29 µM; 96 h
Method in brief: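 OVCAR-3 spheroid-derived stem-like cells were trypsin-dissociated, seeded at 50,000 cells/mL in stem cell medium in ultra-low attachment 96-well plates and preincubated 24 h. Compounds were then added at 2.29 uM for 96 h at 37°C, 5% CO2, in 4 replicate wells. Viability was read as TOX8 resazurin fluorescence (ex 560/em 590 nm) after 4 h. Percent growth was calculated relative to untreated wells after blank subtraction and Grubbs outlier removal.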

Row | Compound | cell growth [%]
1 | CC1=CC23C(COC(=O)C24CO4)C(C(=O)O)=CC3C1C.NCc1ccccc1 (stereo unspecified) | 74.5 ± 29
2 | [Cl][Cd][Cl] | 87.6 ± 51
3 | CC[C@@]1(O)C[C@H](O[C@H]2C[C@H](N(C)C)[C@H](O)[C@H](C)O2)c2c(cc3c(c2O)C(=O)c2c(O)ccc(O)c2C3=O)[C@H]1C(=O)OC | 50.3 ± 31
4 | C[Si](C)(CN)CN.[Cl][Pt][Cl] | 137 ± 53
5 | C1COCCN1.S=C(S)N1CCOCC1 | 63.4 ± 11
6 | COC(=O)C1C(O)C(C)C(O)C(C)/C=C\C=C(C)C(=O)Nc2c(C)c(OC(C)=O)c3c(c2O)C(=O)C(C)=C2OCOC(=C23)C(C)=CC(C)(O)C(O)C(C)C1O (stereo unspecified) | 84.9 ± 18
7 | CN(C)C(=S)SSC(=S)N(C)C | 103 ± 17
8 | CC1Oc2cc3c(-c4c(O)cc(O)c5c(O)c6c(cc45)OC(C)C(C)C6=O)c(O)cc(O)c3c(O)c2C(=O)C1C (stereo unspecified) | 23.8 ± 48
9 | NCCCNCCSP(=O)(O)O | 99.4 ± 12
10 | O=C1N[C@@H]2C(=C[C@H](O)[C@@H](O)[C@H]2O)c2cc3c(c(O)c21)OCO3 | 111 ± 17
11 | [O-][Cl+3]([O-])([O-])[O-].c1ccc(-c2csc3c4ccccc4c4ccccc4[n+]23)cc1 | 45.5 ± 12
12 | COc1cc2c(c(OC)c1OC)-c1ccc(OC)c(=O)cc1[C@@H](NC(C)=O)CC2 | 47.9 ± 11
13 | COc1ccc(C[C@@H]2NC[C@@H](O)[C@@H]2OC(C)=O)cc1 | 94.2 ± 33
14 | CC1OC(O[C@@H]2C=C3CC[C@@H]4[C@H](CC[C@]5(C)[C@@H](c6ccc(=O)oc6)CC[C@]45O)[C@@]3(C)CC2)C(O)C(O)C1O (stereo partly specified) | 24.5 ± 6.9
15 | O=C1N[C@H]2[C@H](O)[C@H](O)[C@@H](O)[C@H](O)[C@@H]2c2cc3c(c(O)c21)OCO3 | 19.5 ± 2.6
16 | CCOC(=O)NC1=C(N2CC2)C(=O)C(NC(=O)OCC)=C(N2CC2)C1=O | 50.1 ± 9.1

Row | Compound | cell growth [%]
17 | COc1ccc(-c2cc(=O)c3c(OC)c(OC)c(OC)cc3o2)cc1 | 120 ± 31
18 | C/C1=C\[C@H](C)C[C@H](C)OC(=O)CC(c2ccc(O)cc2)NC(=O)[C@@H](Cc2c(Br)[nH]c3ccccc23)N(C)C(=O)[C@H](C)NC(=O)[C@@H](C)C1 (stereo partly specified) | 25 ± 5.7
19 | CC1(C)CC2=NO[Se]3=C2C(=NO3)C1 | 22.1 ± 4.6
20 | CC(C)C(NC(=O)C(C(C)C)N(C)C)C(=O)N(C)C(C(=O)N1CCCC1C(=O)N1CCCC1C(=O)NCc1ccccc1)C(C)C (stereo unspecified) | 24.5 ± 8.1
21 | O=C1C=C2C=CC3CC2(O1)C1CCCCN31 (stereo unspecified) | 49.8 ± 9.5
22 | C1CCNCC1.S=C(S)N1CCCCC1 | 36.2 ± 3.5
23 | COC(=O)C1=C(C(=O)OC)SC2(S1)C(C(=O)OC)=C(C(=O)OC)Sc1c2ssc1=O | 60.2 ± 8.6
24 | CC(/C=N/N=C(N)N)=N\N=C(N)N | 70.6 ± 16
25 | Cc1cc(N(CC(C)Br)CC(C)Br)ccc1N=Nc1ccccc1C(=O)O (stereo unspecified) | 64.5 ± 14
26 | CC(C)C[C@H]1C(=O)N2CCC[C@H]2[C@]2(O)O[C@](NC(=O)[C@@H]3C=C4c5cccc6[nH]c(Br)c(c56)C[C@H]4N(C)C3)(C(C)C)C(=O)N12 | 90.6 ± 6.8
27 | [Cl][Hg][c]1ccc2ccccc2c1 | 62.6 ± 8.8
28 | O=[N+]([O-])c1ccc2c(c1)/C(=N/N=C1c3ccccc3Cc3ccccc31)c1cc([N+](=O)[O-])cc([N+](=O)[O-])c1-2 | 57.1 ± 34
29 | CCC[CH2][Sn]1([CH2]CCC)[S]CC[N]1S(=O)(=O)c1ccc(C)cc1 | 36.9 ± 13
30 | C[C@@H]1CCOC(=O)/C=C/C=C\C(=O)O[C@@H]2C[C@H]3O[C@@H]4[C@@H]5O[C@]5(C)[C@H](O)C[C@]4(COC(=O)[C@H]1O)[C@]2(C)[C@@]31CO1 | 13.4 ± 5.4
31 | CC(=O)OC1C(O)C(C)OC(OC2C(OC(=O)C3CCC4C(C3)OC3(CC(OC(=O)/C=C/c5ccccc5)C(C)CO3)C43CO3)OC(C)C(O)C2OC(C)=O)C1O (stereo unspecified) | 5.3 ± 3.2
